# Experimental data from article PMC7862700, “An all-to-all approach to the identification of sequence-specific readers for epigenetic DNA modifications on cytosine”.
# Assays:
# Assay in all cases: DAPPL (digital affinity profiling via proximity ligation, sequencing); 10 mM Tris-HCl pH 7.5, 50 mM NaCl, 1 mM DTT, 4% glycerol, room temperature, 30 min; GST-TFs on glutathione beads, 16-mer random dsDNA library, 0.1% formaldehyde crosslink after washing; high values mean tight binding
# FLI1 = molecular target: T1, FLI1 (Homo sapiens, UniProt Q01543 1-452); conditions: protein: recombinant; tags: N-terminal GST; dsDNA, one strand shown
# T1 sequence: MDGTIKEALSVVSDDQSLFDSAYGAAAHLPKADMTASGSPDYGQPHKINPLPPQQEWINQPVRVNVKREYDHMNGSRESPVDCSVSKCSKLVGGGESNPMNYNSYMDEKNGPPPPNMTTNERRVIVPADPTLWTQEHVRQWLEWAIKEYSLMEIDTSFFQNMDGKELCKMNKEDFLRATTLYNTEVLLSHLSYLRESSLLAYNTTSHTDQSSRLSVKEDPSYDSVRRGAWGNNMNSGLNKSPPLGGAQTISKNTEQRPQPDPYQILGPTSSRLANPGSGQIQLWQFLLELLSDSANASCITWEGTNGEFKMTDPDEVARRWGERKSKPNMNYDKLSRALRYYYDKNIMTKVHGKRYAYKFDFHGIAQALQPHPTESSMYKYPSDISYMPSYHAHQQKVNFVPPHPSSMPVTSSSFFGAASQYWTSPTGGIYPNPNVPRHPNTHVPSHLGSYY
# Summary of the method: (§1)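 In yeast, human transcription factors were expressed with a GST fusion, then pulled down on glutathione beads and given DNA barcodes. Pooled with a tag-only sample, they were exposed to 200 nmole of a 16-mer random double-stranded DNA library (Tris/NaCl/DTT/glycerol buffer, room temperature, 30 min), washed, crosslinked with 0.1% formaldehyde, proximity-ligated using BsaI/T4 ligase for 1 h at 37 °C, PCR-amplified and read on an Illumina NextSeq500. Each hexamer's frequency of reads for a factor, divided by the matching frequency for the tag-only sample, gives the binding signal.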
# ELK1 = molecular target: T2, ELK1 (Homo sapiens, UniProt P19419 1-428); conditions: protein: recombinant; tags: N-terminal GST; dsDNA, one strand shown
# T2 sequence: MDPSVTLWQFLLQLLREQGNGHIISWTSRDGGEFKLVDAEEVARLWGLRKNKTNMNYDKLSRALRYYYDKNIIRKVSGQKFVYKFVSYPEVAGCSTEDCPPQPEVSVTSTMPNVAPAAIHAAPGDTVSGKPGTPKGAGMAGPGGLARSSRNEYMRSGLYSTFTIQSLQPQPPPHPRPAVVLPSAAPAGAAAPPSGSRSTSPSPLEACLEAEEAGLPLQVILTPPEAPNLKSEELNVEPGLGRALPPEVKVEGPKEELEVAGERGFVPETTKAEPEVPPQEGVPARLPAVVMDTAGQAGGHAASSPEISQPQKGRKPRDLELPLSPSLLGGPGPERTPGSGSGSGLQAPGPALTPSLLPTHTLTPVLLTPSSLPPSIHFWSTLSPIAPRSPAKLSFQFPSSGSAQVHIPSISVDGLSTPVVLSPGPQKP
# Summary of the method: as §1
# GABPA = molecular target: T3, GABPA (Homo sapiens, UniProt Q06546 1-454); conditions: protein: recombinant; tags: N-terminal GST; dsDNA, one strand shown
# T3 sequence: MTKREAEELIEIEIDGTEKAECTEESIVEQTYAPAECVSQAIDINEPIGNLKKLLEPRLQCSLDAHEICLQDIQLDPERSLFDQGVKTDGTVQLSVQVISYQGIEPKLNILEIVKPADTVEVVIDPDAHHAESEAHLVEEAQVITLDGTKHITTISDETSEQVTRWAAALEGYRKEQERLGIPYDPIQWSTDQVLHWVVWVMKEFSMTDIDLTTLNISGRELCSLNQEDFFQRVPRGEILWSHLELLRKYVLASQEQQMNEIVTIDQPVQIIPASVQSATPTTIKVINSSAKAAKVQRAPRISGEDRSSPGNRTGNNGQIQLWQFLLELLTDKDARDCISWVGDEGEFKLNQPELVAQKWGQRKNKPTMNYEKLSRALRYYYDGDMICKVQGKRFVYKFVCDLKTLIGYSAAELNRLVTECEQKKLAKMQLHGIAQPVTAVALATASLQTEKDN
# Summary of the method: as §1
# ERG = molecular target: T4, ERG (Homo sapiens, UniProt P11308 1-479); conditions: protein: recombinant; tags: N-terminal GST; dsDNA, one strand shown
# T4 sequence: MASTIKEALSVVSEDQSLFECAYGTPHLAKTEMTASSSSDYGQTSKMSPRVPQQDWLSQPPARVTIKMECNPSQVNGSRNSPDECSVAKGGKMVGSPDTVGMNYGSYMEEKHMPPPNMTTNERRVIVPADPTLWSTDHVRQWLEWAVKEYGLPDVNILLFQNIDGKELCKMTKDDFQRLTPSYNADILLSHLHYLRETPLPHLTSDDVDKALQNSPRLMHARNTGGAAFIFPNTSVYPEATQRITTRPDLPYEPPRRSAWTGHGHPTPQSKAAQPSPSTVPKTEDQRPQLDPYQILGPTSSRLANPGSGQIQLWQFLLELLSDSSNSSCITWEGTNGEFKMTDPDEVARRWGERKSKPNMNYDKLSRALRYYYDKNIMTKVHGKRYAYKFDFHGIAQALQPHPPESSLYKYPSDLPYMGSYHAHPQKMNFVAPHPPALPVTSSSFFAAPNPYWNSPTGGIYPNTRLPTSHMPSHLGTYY
# Summary of the method: as §1
# ELF1 = ELF1 (Homo sapiens, UniProt P32519 1-619); conditions: protein: recombinant; tags: N-terminal GST; dsDNA, one strand shown
# Summary of the method: as §1
# EHF = molecular target: T5, EHF (Homo sapiens, UniProt Q9NZC4 1-300); conditions: protein: recombinant; tags: N-terminal GST; dsDNA, one strand shown
# T5 sequence: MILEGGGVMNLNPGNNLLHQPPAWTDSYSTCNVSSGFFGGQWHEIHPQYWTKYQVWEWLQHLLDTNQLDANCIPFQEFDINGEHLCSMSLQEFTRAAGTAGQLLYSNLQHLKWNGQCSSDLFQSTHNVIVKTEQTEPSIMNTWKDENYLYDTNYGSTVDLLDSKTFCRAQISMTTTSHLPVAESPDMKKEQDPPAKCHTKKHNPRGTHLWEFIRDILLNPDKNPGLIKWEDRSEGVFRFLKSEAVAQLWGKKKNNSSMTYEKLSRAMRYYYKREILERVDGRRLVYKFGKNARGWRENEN
# Summary of the method: as §1
# SPI1 = SPI1 (Homo sapiens, UniProt P17947 1-270); conditions: protein: recombinant; tags: N-terminal GST; dsDNA, one strand shown
# Summary of the method: as §1
# SPIB = SPIB (Homo sapiens, UniProt Q01892 1-262); conditions: protein: recombinant; tags: N-terminal GST; dsDNA, one strand shown
# Summary of the method: as §1
# ELK3 = molecular target: T6, ELK3 (Homo sapiens, UniProt P41970 1-407); conditions: protein: recombinant; tags: N-terminal GST; dsDNA, one strand shown
# T6 sequence: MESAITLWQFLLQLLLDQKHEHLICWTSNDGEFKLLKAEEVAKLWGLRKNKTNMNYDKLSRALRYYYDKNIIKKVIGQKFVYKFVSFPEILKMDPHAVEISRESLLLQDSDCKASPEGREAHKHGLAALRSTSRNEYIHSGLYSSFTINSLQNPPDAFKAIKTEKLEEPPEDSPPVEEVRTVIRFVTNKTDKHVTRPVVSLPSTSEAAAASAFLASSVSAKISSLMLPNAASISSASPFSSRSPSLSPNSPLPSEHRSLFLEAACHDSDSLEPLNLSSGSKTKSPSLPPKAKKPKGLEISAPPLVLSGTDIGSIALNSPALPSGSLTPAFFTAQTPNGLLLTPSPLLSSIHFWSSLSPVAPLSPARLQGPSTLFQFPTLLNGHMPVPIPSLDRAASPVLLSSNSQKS
# Summary of the method: as §1
# FEV = molecular target: T7, FEV (Homo sapiens, UniProt Q99581 1-238); conditions: protein: recombinant; tags: N-terminal GST; dsDNA, one strand shown
# T7 sequence: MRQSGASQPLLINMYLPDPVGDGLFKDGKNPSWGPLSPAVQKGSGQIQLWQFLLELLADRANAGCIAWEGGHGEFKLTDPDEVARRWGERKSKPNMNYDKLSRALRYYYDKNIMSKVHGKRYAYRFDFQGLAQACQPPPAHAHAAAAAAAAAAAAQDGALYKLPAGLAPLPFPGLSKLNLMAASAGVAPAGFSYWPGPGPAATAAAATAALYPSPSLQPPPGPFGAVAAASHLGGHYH
# Summary of the method: as §1
# ETV5 = ETV5 (Homo sapiens, UniProt P41161 1-510); conditions: protein: recombinant; tags: N-terminal GST; dsDNA, one strand shown
# Summary of the method: as §1
# HSF1 = HSF1 (Homo sapiens, UniProt Q00613 1-529); conditions: protein: recombinant; tags: N-terminal GST; chain copies: 3; dsDNA, one strand shown
# Summary of the method: as §1
# SPIC = molecular target: T8, SPIC (Homo sapiens, UniProt Q8N5J4 1-248); conditions: protein: recombinant; tags: N-terminal GST; dsDNA, one strand shown
# T8 sequence: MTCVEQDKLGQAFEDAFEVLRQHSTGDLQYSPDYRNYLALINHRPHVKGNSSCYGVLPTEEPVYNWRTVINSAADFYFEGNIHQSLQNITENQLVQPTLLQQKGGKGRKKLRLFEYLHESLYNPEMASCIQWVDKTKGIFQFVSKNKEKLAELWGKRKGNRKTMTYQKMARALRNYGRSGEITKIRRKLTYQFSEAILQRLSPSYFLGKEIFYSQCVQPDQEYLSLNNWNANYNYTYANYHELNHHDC
# Summary of the method: as §1
# ELF4 = ELF4 (Homo sapiens, UniProt Q99607 1-663); conditions: protein: recombinant; tags: N-terminal GST; dsDNA, one strand shown
# Summary of the method: as §1
# ELK4 = molecular target: T9, ELK4 (Homo sapiens, UniProt P28324-2 1-405); conditions: protein: recombinant; tags: N-terminal GST; dsDNA, one strand shown
# T9 sequence: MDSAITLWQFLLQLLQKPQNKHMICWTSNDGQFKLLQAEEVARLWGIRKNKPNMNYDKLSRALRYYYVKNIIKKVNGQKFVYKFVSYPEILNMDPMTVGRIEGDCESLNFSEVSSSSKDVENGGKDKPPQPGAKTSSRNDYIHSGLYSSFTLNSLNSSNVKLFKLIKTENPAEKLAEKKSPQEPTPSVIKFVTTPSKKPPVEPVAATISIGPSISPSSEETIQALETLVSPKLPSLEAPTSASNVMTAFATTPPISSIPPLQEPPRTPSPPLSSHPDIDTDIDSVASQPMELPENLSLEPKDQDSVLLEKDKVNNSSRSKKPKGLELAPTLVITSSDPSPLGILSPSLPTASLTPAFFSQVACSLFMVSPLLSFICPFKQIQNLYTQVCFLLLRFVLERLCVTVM
# Summary of the method: as §1
# ETV2 = molecular target: T10, ETV2 (Homo sapiens, UniProt O00321 1-342); conditions: protein: recombinant; tags: N-terminal GST; dsDNA, one strand shown
# T10 sequence: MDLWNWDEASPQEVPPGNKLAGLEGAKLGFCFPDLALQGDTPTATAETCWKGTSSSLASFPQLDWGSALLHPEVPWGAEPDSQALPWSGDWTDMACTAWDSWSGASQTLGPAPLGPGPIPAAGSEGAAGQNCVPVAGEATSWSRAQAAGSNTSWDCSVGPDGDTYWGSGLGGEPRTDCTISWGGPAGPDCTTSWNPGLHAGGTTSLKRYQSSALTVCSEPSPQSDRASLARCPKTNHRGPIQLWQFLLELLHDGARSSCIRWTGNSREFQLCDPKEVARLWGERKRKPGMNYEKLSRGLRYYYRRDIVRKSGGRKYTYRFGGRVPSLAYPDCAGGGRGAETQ
# Summary of the method: as §1
# ELF3 = molecular target: T11, ELF3 (Homo sapiens, UniProt P78545 1-371); conditions: protein: recombinant; tags: N-terminal GST; dsDNA, one strand shown
# T11 sequence: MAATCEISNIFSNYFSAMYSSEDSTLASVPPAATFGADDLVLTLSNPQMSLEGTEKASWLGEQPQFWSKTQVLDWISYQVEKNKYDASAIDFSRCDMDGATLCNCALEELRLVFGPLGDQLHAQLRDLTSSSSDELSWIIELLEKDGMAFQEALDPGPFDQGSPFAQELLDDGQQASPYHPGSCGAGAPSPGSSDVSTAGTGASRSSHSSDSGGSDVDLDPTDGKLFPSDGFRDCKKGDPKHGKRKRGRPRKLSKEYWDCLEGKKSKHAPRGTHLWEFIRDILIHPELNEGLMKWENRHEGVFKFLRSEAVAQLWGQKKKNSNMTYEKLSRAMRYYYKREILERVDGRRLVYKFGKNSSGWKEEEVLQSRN
# Summary of the method: as §1
# ETV1 = ETV1 (Homo sapiens, UniProt P50549 1-477); conditions: protein: recombinant; tags: N-terminal GST; dsDNA, one strand shown
# Summary of the method: as §1
# SPIB, sequence (Q01892 whole entry): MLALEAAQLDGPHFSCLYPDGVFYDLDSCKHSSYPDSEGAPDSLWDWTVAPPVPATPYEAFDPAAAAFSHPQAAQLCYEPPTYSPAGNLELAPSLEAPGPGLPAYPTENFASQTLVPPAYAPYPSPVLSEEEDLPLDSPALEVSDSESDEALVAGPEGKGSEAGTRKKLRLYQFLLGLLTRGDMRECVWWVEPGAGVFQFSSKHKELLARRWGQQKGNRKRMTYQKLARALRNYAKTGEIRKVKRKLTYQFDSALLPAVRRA
# ETV5, sequence (P41161 whole entry): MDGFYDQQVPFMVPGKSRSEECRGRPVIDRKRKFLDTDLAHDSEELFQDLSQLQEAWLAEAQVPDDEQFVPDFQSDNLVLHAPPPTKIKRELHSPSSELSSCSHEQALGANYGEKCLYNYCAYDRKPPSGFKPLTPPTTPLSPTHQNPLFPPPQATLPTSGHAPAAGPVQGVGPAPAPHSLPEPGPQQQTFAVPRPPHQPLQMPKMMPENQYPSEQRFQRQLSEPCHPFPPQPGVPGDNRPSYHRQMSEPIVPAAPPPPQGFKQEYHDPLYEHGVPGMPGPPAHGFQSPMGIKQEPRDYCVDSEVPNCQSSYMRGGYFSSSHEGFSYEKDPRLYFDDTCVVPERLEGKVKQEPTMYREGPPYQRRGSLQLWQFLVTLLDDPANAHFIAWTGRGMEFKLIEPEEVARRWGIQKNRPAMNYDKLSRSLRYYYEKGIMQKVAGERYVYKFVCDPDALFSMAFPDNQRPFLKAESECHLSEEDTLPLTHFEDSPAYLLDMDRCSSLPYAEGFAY
# HSF1, sequence (Q00613 whole entry): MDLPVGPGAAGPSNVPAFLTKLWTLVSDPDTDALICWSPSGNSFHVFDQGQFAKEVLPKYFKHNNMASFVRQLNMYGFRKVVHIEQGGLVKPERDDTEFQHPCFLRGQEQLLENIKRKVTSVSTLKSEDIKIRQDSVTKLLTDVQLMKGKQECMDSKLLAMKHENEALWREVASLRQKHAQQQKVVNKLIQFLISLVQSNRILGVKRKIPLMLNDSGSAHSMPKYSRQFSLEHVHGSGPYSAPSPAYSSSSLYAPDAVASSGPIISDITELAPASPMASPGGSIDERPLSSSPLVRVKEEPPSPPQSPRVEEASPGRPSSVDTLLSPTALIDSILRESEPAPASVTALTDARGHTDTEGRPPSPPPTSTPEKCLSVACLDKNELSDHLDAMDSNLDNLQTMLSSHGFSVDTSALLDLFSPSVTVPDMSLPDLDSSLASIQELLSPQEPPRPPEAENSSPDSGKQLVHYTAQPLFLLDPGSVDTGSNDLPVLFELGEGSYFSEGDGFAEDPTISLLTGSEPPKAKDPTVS
# ETV1, sequence (P50549 whole entry): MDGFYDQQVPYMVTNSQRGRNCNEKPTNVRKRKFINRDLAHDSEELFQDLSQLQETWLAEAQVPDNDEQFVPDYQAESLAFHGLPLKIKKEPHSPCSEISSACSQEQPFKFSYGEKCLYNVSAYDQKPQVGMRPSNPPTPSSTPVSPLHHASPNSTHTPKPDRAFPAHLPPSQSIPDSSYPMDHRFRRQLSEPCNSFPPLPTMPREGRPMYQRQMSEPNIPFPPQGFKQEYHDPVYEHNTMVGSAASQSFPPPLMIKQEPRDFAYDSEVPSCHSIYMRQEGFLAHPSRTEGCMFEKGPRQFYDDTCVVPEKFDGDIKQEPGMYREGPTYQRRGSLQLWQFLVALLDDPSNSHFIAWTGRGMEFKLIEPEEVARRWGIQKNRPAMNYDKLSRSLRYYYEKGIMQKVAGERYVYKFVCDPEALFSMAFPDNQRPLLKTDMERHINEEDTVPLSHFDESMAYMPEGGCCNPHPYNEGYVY
# ELF4, sequence (Q99607 whole entry): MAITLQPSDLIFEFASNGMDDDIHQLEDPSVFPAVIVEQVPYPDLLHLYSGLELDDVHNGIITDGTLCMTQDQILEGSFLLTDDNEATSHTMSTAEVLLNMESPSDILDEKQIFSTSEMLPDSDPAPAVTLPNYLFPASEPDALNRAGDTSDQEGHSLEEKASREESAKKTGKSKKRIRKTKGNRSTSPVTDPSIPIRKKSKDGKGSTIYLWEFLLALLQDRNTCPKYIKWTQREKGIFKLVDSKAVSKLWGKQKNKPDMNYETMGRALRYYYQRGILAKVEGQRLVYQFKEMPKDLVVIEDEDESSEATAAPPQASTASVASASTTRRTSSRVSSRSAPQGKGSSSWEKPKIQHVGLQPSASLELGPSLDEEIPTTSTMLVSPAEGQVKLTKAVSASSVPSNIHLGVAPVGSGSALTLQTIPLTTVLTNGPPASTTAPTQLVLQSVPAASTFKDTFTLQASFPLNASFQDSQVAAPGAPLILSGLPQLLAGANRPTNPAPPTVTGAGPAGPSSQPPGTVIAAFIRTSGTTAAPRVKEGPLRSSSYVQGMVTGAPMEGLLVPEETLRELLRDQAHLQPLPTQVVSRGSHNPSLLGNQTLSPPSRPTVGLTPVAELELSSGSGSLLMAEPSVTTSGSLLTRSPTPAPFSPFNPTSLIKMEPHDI
# ELF1, sequence (P32519 whole entry): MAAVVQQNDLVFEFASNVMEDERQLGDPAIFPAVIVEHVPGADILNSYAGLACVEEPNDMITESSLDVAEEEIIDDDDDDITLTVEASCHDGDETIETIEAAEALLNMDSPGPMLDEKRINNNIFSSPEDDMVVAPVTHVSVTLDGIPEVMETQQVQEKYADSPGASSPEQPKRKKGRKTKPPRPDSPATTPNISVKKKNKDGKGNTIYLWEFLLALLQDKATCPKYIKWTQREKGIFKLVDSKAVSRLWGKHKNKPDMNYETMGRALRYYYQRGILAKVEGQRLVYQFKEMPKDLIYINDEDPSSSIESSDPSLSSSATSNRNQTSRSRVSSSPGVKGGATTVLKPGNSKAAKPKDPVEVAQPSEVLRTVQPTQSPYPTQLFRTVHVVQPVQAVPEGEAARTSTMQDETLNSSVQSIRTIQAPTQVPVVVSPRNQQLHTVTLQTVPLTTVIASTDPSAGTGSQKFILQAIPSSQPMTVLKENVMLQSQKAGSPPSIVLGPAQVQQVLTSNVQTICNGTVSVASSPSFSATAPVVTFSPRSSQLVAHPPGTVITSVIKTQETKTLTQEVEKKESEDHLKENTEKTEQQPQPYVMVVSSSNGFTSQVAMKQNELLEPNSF
sequence,measurement,setting,value
TGGTAC,binding signal,FLI1,"1.18 fold enrichment (6-mer frequency, TF over GST control)"
same,binding signal,ELK1,"1.23 fold enrichment (6-mer frequency, TF over GST control)"
same,binding signal,GABPA,"1.13 fold enrichment (6-mer frequency, TF over GST control)"
same,binding signal,ERG,"1.15 fold enrichment (6-mer frequency, TF over GST control)"
same,binding signal,ELF1,"1.17 fold enrichment (6-mer frequency, TF over GST control)"
same,binding signal,EHF,"1.13 fold enrichment (6-mer frequency, TF over GST control)"
same,binding signal,SPI1,"1.12 fold enrichment (6-mer frequency, TF over GST control)"
same,binding signal,SPIB,"1.27 fold enrichment (6-mer frequency, TF over GST control)"
same,binding signal,ELK3,"1.07 fold enrichment (6-mer frequency, TF over GST control)"
same,binding signal,FEV,"1.07 fold enrichment (6-mer frequency, TF over GST control)"
same,binding signal,ETV5,"1.2 fold enrichment (6-mer frequency, TF over GST control)"
same,binding signal,HSF1,"1.04 fold enrichment (6-mer frequency, TF over GST control)"
same,binding signal,SPIC,"1.14 fold enrichment (6-mer frequency, TF over GST control)"
same,binding signal,ELF4,"1.08 fold enrichment (6-mer frequency, TF over GST control)"
same,binding signal,ELK4,"1.11 fold enrichment (6-mer frequency, TF over GST control)"
same,binding signal,ETV2,"1.15 fold enrichment (6-mer frequency, TF over GST control)"
same,binding signal,ELF3,"1.07 fold enrichment (6-mer frequency, TF over GST control)"
same,binding signal,ETV1,"1.19 fold enrichment (6-mer frequency, TF over GST control)"
